Data reported in PubChem BioAssay (Tox21).
Where “and” joins values, the source holds several entries; their conditions need not be identical. Identical values can stand only once. Records with an inconclusive call do not appear. Calls of active or inactive are those of the source. The call rests on the fitted dose curve; in most records, active means well fitted cell-killing curve with a large enough effect in the repeat runs; inconclusive means weak or mixed curves, or effect the other way; inactive means no such curve, though single readings can be large or run the other way.

Assay: Caspase-3/7 induction in CHO-K1 cells by small molecules, qHTS cell viability counter screen (AID 1346979); further: nearly all actives have a fitted effect of over 35% in size
Settings: CellTiter-Fluor fluorescence, 17 h; series mostly up to 92.4 µM
Procedure, shortened: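 In the same wells as the caspase read, viability of compound-treated wild-type CHO-K1 cells was assessed using CellTiter-Fluor, added after 16hr at 37C and measured by fluorescence following 1hr further incubation.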
Potency means the concentration at half of the fitted maximal effect.

Row | Compound | Potency
1 | COc1ccccc1OCCNCC(O)COc1cccc2[nH]c3ccccc3c12 (configuration not stated) | 29.8 µM (active)
2 | O=C(O)CCn1c2c(c3ccccc31)C[C@H](NS(=O)(=O)c1ccc(F)cc1)CC2 | inactive
3 | c1cc(OCC2CO2)cc(OCC2CO2)c1 (configuration not stated) | 60.6 µM (active)
4 | C=CC(=O)OCC(O)COc1ccccc1 (configuration not stated) | 61.1 µM (active)
5 | CCCOc1sc(C(=O)N2CCC(c3cc(CN)ccc3F)CC2)c(C)c1Br | 22.3 µM (active)
6 | CCN(CC)c1ccc(N)cc1 | 22.3 µM (active)
7 | CCCCCCCCCCCCCOP(=O)(O)O | inactive
8 | CC(C)N=C(N)/N=C(\N)Nc1ccc(Cl)cc1 | 11.9 µM (active)
9 | O=C1C=CC(=O)N1c1ccccc1 | 9.69 µM (active)
10 | CCCCCCCC/C=C\CCCCCCCC(=O)OCCOC(=O)CCCCCCC/C=C\CCCCCCCC | inactive
11 | CCCCOC(=O)C(C)CC (configuration not stated) | inactive
12 | CSc1ccc2c(c1)N(CCC1CCCCN1C)c1ccccc1S2 (configuration not stated) | 15.3 µM (active) and 29.8 µM (active)
13 | CCCCCCCCCCCCCC[n+]1ccccc1 | 27.3 µM (active)
14 | C[Si](C)(C)Cl | inactive
15 | C=CC(C)(CCC=C(C)C)OC(=O)/C=C/c1ccccc1 (configuration not stated) | inactive
16 | C=C(c1ccc(C(=O)O)cc1)c1cc2c(cc1C)C(C)(C)CCC2(C)C | 61.1 µM (active)
17 | C[C@H]1O[C@@H](O[C@H]2[C@@H](O)C[C@H](O[C@H]3[C@@H](O)C[C@H](O[C@H]4CC[C@@]5(C)[C@H](CC[C@@H]6[C@@H]5C[C@@H](O)[C@]5(C)[C@@H](C7=CC(=O)OC7)CC[C@]65O)C4)O[C@@H]3C)O[C@@H]2C)C[C@H](O)[C@@H]1O | inactive
